Measured values as given in PubChem BioAssay AID501 (PCMD, 2006).
The campaign covered roughly 62,000 compounds. About 35 (0.06%) were called active. Cut-off read from the data, not from the text of the source: active = inhibition above about 32% (passing the limit was not always enough); inconclusive = no clear call, values can overlap the other calls. Many of the other results were omitted from the sample, so actives are more common in it than they were.

Each molecule was assayed against Cathepsin S (Homo sapiens) (UniProt P25774) (assay: blockers of CTSS protease activity – biochemical, compound mixtures (AID 501;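 note: 0% = enzyme without compound and 100% = blank without enzyme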)). Conditions: recombinant cathepsin S, AMC dipeptide fluorescence, pooled mixtures; hits give high values;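 tested at 5 µM per compound within 10-compound mixtures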.
Sequence of Cathepsin S (Homo sapiens) (P25774 115-331 limits assumed): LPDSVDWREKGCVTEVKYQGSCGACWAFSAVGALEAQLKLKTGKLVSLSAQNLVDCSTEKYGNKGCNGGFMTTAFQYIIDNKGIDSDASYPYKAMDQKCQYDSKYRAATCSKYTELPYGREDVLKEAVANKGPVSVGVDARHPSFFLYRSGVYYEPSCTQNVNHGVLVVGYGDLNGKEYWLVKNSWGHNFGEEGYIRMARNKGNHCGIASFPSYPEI

inhibition, inactive:
CC(=O)NCCc1ccc(S(=O)(=O)N(C)C2CCS(=O)(=O)C2)cc1 (stereo unspecified) 30%
COc1ccc(N(CC(=O)NC(C)(C)C)C(=O)c2ccco2)cc1 10.2%
CCN(CC)S(=O)(=O)c1ccc2nc(CSc3nnnn3-c3ccc(O)cc3)[nH]c2c1 -6.33%
COC(=O)c1ccc(NC(=O)CN(c2ccc(C)cc2)S(=O)(=O)c2c(C)n[nH]c2C)cc1 -7.46%
COc1cccc(-c2nc3n(n2)C(c2ccccc2Cl)C(C(N)=O)=C(C)N3)c1 (stereo unspecified) -4.19%
Cc1nc(N2CCCC2C(=O)O)c2oc3ccccc3c2n1 (stereo unspecified) 8.31%
CCOc1cc(C(=O)Nc2ncccn2)cc(OCC)c1OCC 31.7%
CSCCC(NS(=O)(=O)/C=C/c1ccccc1)C(=O)N1CCC(C)CC1 (stereo unspecified) -1.31%
Cc1nn(-c2ccccc2)c2sc(C(=O)N(Cc3ccco3)C(C)C(=O)NC(C)(C)C)cc12 (stereo unspecified) 13.8%
CCOC(=O)c1sc(N(Cc2ccccc2)C(=O)CN2C(=O)CN(C)C2=O)nc1C -1.84%
Cc1cc(Nc2cccc(C)c2C)n2ncnc2n1 -1.92%
CCOC(=O)CSc1nnc(CNc2nc(-c3ccccc3)cs2)n1C -5.74%
C=CCNC(=O)C1CC=CCC1C(=O)O (stereo unspecified) -2.51%
Cn1c(C(=O)NCCc2ccsc2)cc2c(=O)n(C)c3ccccc3c21 -2.9%
Cc1nn(C)c(C)c1S(=O)(=O)N1CCc2ccccc21 -5.94%
CC(C)n1c(C(O)c2ccccc2)nc2ccccc21 (stereo unspecified) -7.12%
COc1ccc(-c2csc(N3CCN(Cc4ccc5c(c4)OCO5)CC3)n2)cc1 -3.99%
CCc1c(C)nc(N)n2c(SCC(=O)N3CCN(c4ccccc4)CC3)nnc12 -12.8%
CC(CCc1ccccc1)NC(=O)c1ccc(Br)o1 (stereo unspecified) -7.32%
O=C(Cn1nnc(-c2ccccc2)n1)NCc1ccccc1 3.11%
Cc1ccc(-c2nc(CS(=O)CC(=O)N3CCN(c4ncccn4)CC3)c(C)o2)cc1 (stereo unspecified) 7.31%
CC1CCCC(NC(=O)CN2CCN(Cc3ccc(Cl)cc3)C2=O)C1C (stereo unspecified) -3.54%
CCn1cc(C(=O)NCc2ccc(OC)cc2OC)c(=O)c2ccc(C)nc21 0.185%
CCC(=O)NC(=Nc1nc2ccccc2s1)NC(=O)CC -2.2%
CCOC(=O)CCCNC(=O)CN1C(=O)NC(CCc2ccccc2)C1=O (stereo unspecified) -3.72%
Cn1c(=O)c(C(=O)Nc2ncccn2)c(O)c2ccccc21 -4.57%
Cc1ccc2c(c1)N(C(=O)CCC(=O)N1CCc3ccccc3C1)CCO2 -12.7%
O=C(c1ccc2c(c1)C(=O)N(c1ccc(Cl)cc1)C2=O)N1CCN(c2ccccn2)CC1 2.28%
CCn1c(=O)cc(O)c2ccccc21 9.68%
COc1ccc(CCn2c(NCCCN3CCOCC3)nc3c2c(=O)[nH]c(=O)n3C)cc1 5.43%
O=C(NC(c1ccccc1)c1ccccc1)N1CCN(CCO)CC1 10.9%
O=C(Cn1cc2c(n1)CCCCC2)NCCN1CCOCC1 7.2%
COc1ccc(N(CC(=O)NC2CCCCCCC2)S(=O)(=O)c2c(C)nn(C)c2C)cc1 -2.48%
CCN(CC)S(=O)(=O)c1ccc(NC(=O)CN(c2cccc(F)c2)S(C)(=O)=O)cc1 -8.46%
Cc1ccc(C(=O)NCC(=O)O)cc1S(=O)(=O)N1CCCCC1 -10.7%
COCCCn1c(CCC(=O)O)ccc1-c1ccc(F)cc1 -19.4%
Cc1c(-c2nn(C)c(=O)c3ccccc23)oc2ccc(F)cc2c1=O 21.9%
CCn1cc(C(=O)N2CCN(Cc3ccc4c(c3)OCO4)CC2)c2cc(OC)c(OC)cc2c1=O 0.555%
CCOC(=O)CNC(=O)CSc1nnc(COc2ccc(Cl)cc2)n1CC 17%
O=C(COc1ncnc2ccccc12)NC(=O)NCc1ccccc1 -8.35%
Cc1cc(N2CCCC2=O)cc(C)c1S(N)(=O)=O 14%
c1ccc2c(c1)OCC(CNc1ncnc3nc[nH]c13)O2 (stereo unspecified) -0.615%
COc1ccccc1N1CCN(c2nc3ccccc3n3nnnc23)CC1 8.24%
COC(=O)[C@H](CCSC)NC(=O)Nc1ccc(OC)cc1 -1.09%
O=C(c1ccc(S(=O)(=O)N2CCOCC2)cc1)N1CCN(c2ccccc2)CC1 -24.7%
O=C(C1CCCO1)N(Cc1ccccc1)c1ccccc1 (stereo unspecified) -2.27%
O=C(CCCn1c(=O)[nH]c2cc(Cl)ccc2c1=O)NCCN1CCN(c2ccccc2)CC1 13.6%
CCOC(=O)N1CCC(NC(=O)CCc2cn(C)c3ccccc23)CC1 -4.61%
Cc1cccc(N2CCN(C(c3ccccc3)c3nnnn3CC3CCCO3)CC2)c1C (stereo unspecified) 6.28%
CC(NC(=O)CN1CCN(Cc2ccc(Cl)cc2)C1=O)c1ccc2c(c1)OCCO2 (stereo unspecified) 55.3%
Cn1c(=O)[nH]c(=O)c2c1nc(N1CCCCCC1)n2CC(=O)c1ccccc1 12.8%
CCOc1ccc(C2C(C(=O)O)c3ccccc3C(=O)N2CCN2CCOCC2)cc1 (stereo unspecified) 39.9%
CC1(C)CC(CCC(=O)Nc2ccccc2Cl)C(=O)O1 (stereo unspecified) -3.38%
CCCNS(=O)(=O)c1ccc(CCC(=O)NCc2cccnc2)cc1 -3.48%
Cc1ccc(S(=O)(=O)NCc2cn3ccsc3n2)c(C)c1 -2.17%
Cc1cccc(N2CCN(Cc3c(C)n(C)n(-c4ccccc4)c3=O)CC2)c1C -2.31%
CCOc1ccc(CC(=O)Nc2ccc(S(=O)(=O)Nc3cc(C)on3)cc2)cc1OCC -4.34%
Cc1ccsc1CNn1cnnc1SCc1ccccc1F -4.25%
CCOC(=O)C1CCCN(C(=O)Cn2ncc3c(=O)oc4ccc(C)cc4c32)C1 (stereo unspecified) 7.33%
COc1ccc(-c2noc(CN(C)S(=O)(=O)c3ccc(C)cc3)n2)cc1 8.41%
COc1ccc(C(=O)Nc2ccc3c(c2)OCO3)cc1OC -4.12%
